# According to PubChem BioAssay (NCATS):
# Records with an inconclusive call do not appear. The source made the active and inactive calls. Calls follow the shape of the dose curve; as a rule, active = well fitted inhibition curve with a large enough effect; inconclusive = small, poorly fitted or top-dose-only effect; inactive = no such curve, though single readings can be large or run the other way.
# Test system: Zika virus NS2B-NS3 protease (linked construct)
# Assay: Primary screen NINDS Rhodamine qHTS for Zika virus inhibitors (AID 1347160); also: nearly all actives have a fitted effect of over 55% in size
# Settings: purified NS2B-NS3 protease, Rhodamine110 substrate fluorescence; series mostly up to 57.1 µM; activity change, negative = inhibition: at the top concentration
# Method in brief: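 Enzyme (25 nM, linked NS2B-NS3) was preincubated 15 min with compound in 10 mM Tris-HCl pH 8.0, 0.01% Tween 20. Rhodamine110 substrate (1.5 microM) was then added and fluorescence read at start and after 15 min.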
# % is scaled to controls: 0 for no effect and ±100 for the full control effect; potency is read from the fitted curve at half-maximal effect.
Structure (SMILES),"activity change, negative = inhibition",outcome,Potency
O=C(O)c1ccccc1C(=O)Nc1ccc(-c2ccccc2)cc1,3.98% (inactive),–,–
NC(=O)c1cnc(-c2ccc(C3(N)CCC3)cc2)c(-c2ccccc2)c1,–,inactive,–
COc1cc2c(cc1OC)CN(CCc1ccc(NC(=O)c3cc(OC)c(OC)cc3NC(=O)c3cnc4ccccc4c3)cc1)CC2,0.854% [at 33.1 µM] (inactive),–,–
CC[C@]1(O)C[C@@H]2CN(CCc3c([nH]c4ccccc34)[C@@](C(=O)OC)(c3cc4c(cc3OC)N(C)[C@H]3[C@@](O)(C(=O)OC)[C@H](OC(C)=O)[C@]5(CC)C=CCN6CC[C@]43[C@@H]65)C2)C1,112% (inactive),–,–
O=C(Nc1ccccc1-c1cn2c(CN3CCNCC3)csc2n1)c1cnc2ccccc2n1,428% (inactive),–,–
O=C(O)C(O)Cc1ccc(O)c(O)c1 (configuration not stated),–,–,3.49 µM (active)
O=C(NCc1ccccc1)c1csc(Nc2ccncn2)n1,7.72% (inactive),–,–
COc1ccc2c(Oc3ccc(NC(=O)c4c(C)n(CC(C)(C)O)n(-c5ccccc5)c4=O)nc3)ccnc2c1,113% (inactive),–,–
COc1ccc(C2Sc3ccccc3N(CCN(C)C)C(=O)C2OC(C)=O)cc1 (configuration not stated),–,inactive [at 33.1 µM],–
CN(C[C@@H]1COCCO1)S(=O)(=O)Nc1ccc2ccc3ncc(-c4cnn(C)c4)cc3c(=O)c2c1,-4.19% (inactive),–,–
CC(=O)N(C)C1(c2ccccc2)CCN(CCC[C@]2(c3ccc(Cl)c(Cl)c3)CCCN(C(=O)c3ccccc3)C2)CC1,88.8% (inactive),–,–
COc1cc(Nc2ncc(F)c(Nc3ccc4c(n3)NC(=O)C(C)(C)O4)n2)cc(OC)c1OC,68.2% (inactive),–,–
COc1ncc(-c2ccc3nccc(-c4ccnnc4)c3c2)cc1NS(=O)(=O)c1ccc(F)cc1F,-17.8% (inactive),–,–
COCCOc1nc(-c2ccc(Cl)c(Cl)c2)n(-c2ccc(NC(=O)CCl)cc2)n1,33.9% (inactive),–,–
CNC1CCC(N(Cc2cccc(-c3ccncc3)c2)C(=O)c2sc3c(F)ccc(F)c3c2Cl)CC1 (configuration not stated),293% (inactive),–,–
CN(C)C1CCN(C(=O)c2ccc(NC(=O)Nc3nc(N4CCOCC4)nc(N4CCOCC4)n3)cc2)CC1,1.95% [at 33.1 µM] (inactive),–,–
O=c1cc(CN2CCOCC2)occ1OCCCCCSc1ccnc2cc(C(F)(F)F)ccc12,28.6% (inactive),–,–
COCCOC(=O)C1=C(C)NC2=C(C(=O)CC(c3ccccc3OC)C2)C1c1cccc(O)c1 (configuration not stated),-4.78% (inactive),–,–
CO[C@H]1C=CO[C@@]2(C)Oc3c(C)c(O)c4c(O)c(c5c(c4c3C2=O)NC2(CCN(CC(C)C)CC2)N=5)=NC(=O)C(C)=CC=C[C@H](C)[C@H](O)[C@@H](C)[C@@H](O)[C@@H](C)[C@H](OC(C)=O)[C@H]1C,-5.66% (inactive),–,–

Structure (SMILES),"activity change, negative = inhibition",outcome,Potency
NC(=O)c1cccc(-c2cc(Nc3ccc(OC(F)(F)F)cc3)ncn2)c1,-13.2% (inactive),–,–
CCOC(=O)C1=C(N)Oc2ccc(Br)cc2C1C(C#N)C(=O)OCC (configuration not stated),–,–,inactive
O=C(O)CCc1nc(-c2ccccc2)c(-c2ccccc2)o1,-7.72% (inactive),–,–
Cc1nc(N)sc1-c1ccnc(Nc2ccc(N3CCOCC3)cc2)n1,-4.16% (inactive),–,–
COc1ccc(Cc2ccc(NC(N)=O)cc2)cc1-c1cccc(Cl)c1,-4.87% (inactive),–,–
CN(C)Cc1ccc(-c2nc3cccc4c3n2CCNC4=O)cc1,17.7% (inactive),–,–
CC(C)(C)Cn1c(N)nc2ccc(-c3[nH]c(C(C)(C)C)nc3-c3ccc(F)cc3)nc21,-15.5% (inactive),–,–
CCn1c(C(=O)N(C2CC2)C2CC2)cc2c3c(ncn3C)c(Nc3cc(C)n(C)n3)nc21,-13.4% (inactive),–,–
COc1cc2ncnc(-n3nc(-c4ccccn4)nc3N)c2cc1OC,12.2% [at 33.1 µM] (inactive),–,–
CS(=O)(=O)N(Cc1ccco1)CC(O)Cn1c2ccccc2c2ccccc21 (configuration not stated),16% (inactive),–,–
CC(C)(C)OC(=O)N[C@H]1CCCCCC=C[C@@H]2C[C@@]2(C(=O)NS(=O)(=O)C2CC2)NC(=O)[C@@H]2C[C@@H](OC(=O)N3Cc4cccc(F)c4C3)CN2C1=O,-14.1% (inactive),–,–
CC(C)C(=O)Oc1ccc(CO)cc1[C@H](CCN(C(C)C)C(C)C)c1ccccc1,27.8% (inactive),–,–
CN1CCN(CCOc2cc(OC3CCOCC3)c3c(Nc4c(Cl)ccc5c4OCO5)ncnc3c2)CC1,-15.1% (inactive),–,–
CC(C)n1nc(-c2ccc3oc(N)nc3c2)c2c(N)ncnc21,-13.8% (inactive),–,–
Cc1ccccc1C(C(=O)NC1CCCCC1)N(C(=O)Cn1ccnc1C)c1cccc(F)c1 (configuration not stated),11.6% (inactive),–,–
O=c1[nH]cnc2c1ncn2[C@H]1CC[C@@H](CO)O1,–,inactive,–
Cc1c(NC(=O)c2ccc(C(C)(C)C)cc2)cccc1-c1cn(C)c(=O)c(Nc2ccc(C(=O)N3CCOCC3)cc2)n1,-15.1% [at 33.1 µM] (inactive),–,–
COc1cc2nc(-c3ccc(N4CCN(C)CC4)cc3)nc(NCCN3CCOCC3)c2cc1OC,52.3% (inactive),–,–
